# Screens: PubChem BioAssay, National Center for Advancing Translational Sciences (NCATS)
# SMN2 splice up = qHTS Assay for Enhancers of SMN2 Splice Variant Expression. hit rate 2.8% among 210,000. AID 1458, 2008. Potency, µM (highest dose often 46.1 µM), usual class: activators. HEK293 SMN2-luciferase splicing reporter, luminescence, 30-36 h; further: nearly all actives have a fitted effect of over 55% in size
#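 HEK293 cells carry an SMN2 […]–luciferase reporter in which exon 7 inclusion puts luciferase in frame. Cells were plated 10-12 h before compound addition, then incubated 30-36 h at 37C. ONE-Glo luminescence was read; sodium butyrate at 4.5 mM final served as control.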
# NPC1 prom act = qHTS Assay for NPC1 Promoter Activators; Huh7 NPC1 promoter luciferase reporter, 24 h; Potency, µM (doses to about 9.22 µM), most hits filed as activators; hit rate 2.4% among 320,000; further: nearly all actives have a fitted effect of over 60% in size
#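 Stable NPC1-promoter luciferase Huh7 line; cpd (DMSO) 24 h, 37 °C, 5% CO2; Amplite luciferase reagent 10 min RT; luminescence readout. qHTS format.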
# ELG1 genotoxic = qHTS screen for small molecules that induce genotoxicity in human embryonic kidney (HEK293T) cells expressing luciferase-tagged ELG1; Potency, µM (series often up to 46 µM), hits mostly activators; HEK293T ELG1-luciferase reporter, luminescence, 16 h; hit rate 1.3% among 330,000; further: nearly all actives have a fitted effect of over 60% in size
#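 Step 1: seed 2,000 HEK293T ELG1-luciferase cells per well. Step 2: add compound or DMSO, incubate 16 hr at 37 °C. Step 3: ONE-Glo, 30 min at room temperature, read luminescence.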
# ELG1 DNA repair = qHTS screen for small molecules that inhibit ELG1-dependent DNA repair in human embryonic kidney (HEK293T) cells expressing luciferase-tagged ELG1; AID 504467, 2011; HEK293T ELG1-luciferase reporter, luminescence, 16 h; DNA damage induced by 5-fluorouridine; hit rate 2.3% among 330,000; Potency, µM (top dose mostly 46.1 µM), usual class: inhibitors; further: nearly all actives have a fitted effect of over 55% in size
#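 HEK293T cells expressing luciferase-tagged ELG1 (2,000/well) received 5-Fluorouridine plus compound or DMSO for 16 hr at 37 °C. Luciferase was read by ONE-Glo luminescence after 30 min at room temperature.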
# Rab9 prom act = qHTS Assay for Rab9 Promoter Activators; Huh7 Rab9 promoter-luciferase reporter, luminescence, 24 h; Potency, µM (highest dose often 9.22 µM), most hits filed as activators; hit rate 2.8% among 320,000; further: nearly all actives have a fitted effect of over 60% in size
#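 Luminescence from Amplite-detected luciferase (10 minutes, ambient) reports Rab9 promoter activation. Before that, stable Rab9-luciferase Huh7 cells (1500/well, reduced-serum OP-MEM I plus 10% FBS) were exposed to compound for 24 hours at 37C.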
# FLuc counter = qHTS profiling assay for firefly luciferase inhibitor/activator using purifed enzyme and Km concentrations of substrates (counterscreen for miR-21 project); Potency, µM (doses to about 57.5 µM), actives largely listed as inhibitors; Luciferin 4-monooxygenase (Photinus pyralis), P08659; purified FLuc, Km substrates, luminescence inhibition; AID 588342, 2011; hit rate 6.9% among 360,000; further: nearly all actives have a fitted effect of over 55% in size
# Target sequence (P08659 whole entry, looked up): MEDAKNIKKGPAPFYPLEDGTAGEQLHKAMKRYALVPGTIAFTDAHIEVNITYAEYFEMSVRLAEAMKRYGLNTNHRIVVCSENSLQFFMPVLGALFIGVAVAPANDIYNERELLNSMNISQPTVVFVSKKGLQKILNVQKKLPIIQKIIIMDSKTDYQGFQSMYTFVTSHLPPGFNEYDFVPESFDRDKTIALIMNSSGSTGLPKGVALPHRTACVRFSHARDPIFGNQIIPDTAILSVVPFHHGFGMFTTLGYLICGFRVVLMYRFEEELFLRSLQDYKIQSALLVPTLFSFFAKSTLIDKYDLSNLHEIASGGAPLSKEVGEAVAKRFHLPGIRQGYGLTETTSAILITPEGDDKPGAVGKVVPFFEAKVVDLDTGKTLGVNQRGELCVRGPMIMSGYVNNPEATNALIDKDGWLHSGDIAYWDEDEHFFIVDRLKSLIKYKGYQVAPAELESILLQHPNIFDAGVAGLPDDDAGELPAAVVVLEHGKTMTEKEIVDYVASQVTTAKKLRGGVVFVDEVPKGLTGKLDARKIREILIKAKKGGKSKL
#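 Purified P. pyralis luciferase, 10 nM final, with Km-level 10 uM D-luciferin and 10 uM ATP in 50 mM Tris acetate pH 7.5, 10 mM Mg acetate, 0.01% Tween-20, 0.05% BSA; 6-point qHTS titration about 60 µM downward; luminescence read.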
# A number is an active result; i = inactive; ? = inconclusive; nt = not tested or not shown; [ ] = dose if it differs, or a comment. This is a sample that favours compounds with a hit; in the whole collection about 9.2% have one here. The call rests on the fitted dose curve; in most records, active means well fitted curve in the direction sought with a large enough effect; inconclusive means small, poorly fitted or top-dose-only effect, or another doubt; inactive means no such curve, though single readings can be large; an effect the other way counts as inactive or inconclusive.
SMILES,SMN2 splice up,NPC1 prom act,ELG1 genotoxic,ELG1 DNA repair,Rab9 prom act,FLuc counter
CCOC(=O)c1ccoc1CSCc1ccc(C(=O)OC)o1,i,i,20.6µM,i,i,i
O=C(COC(=O)c1ccc2c(=O)n3c(nc2c1)CCC3)NC1CCS(=O)(=O)C1 (centres undefined),i,i,i,i,i,i
N#C/C(=C\c1cc2ccccc2nc1N1CCCCC1)C(N)=O,i,i,i,i,i,i
CC(NC(=O)CCCc1nnc2n(C)c(=O)c3sccc3n12)c1ccccc1 (centres undefined),nt,i,i,i,i,i
COC(=O)C(c1ccc(OC)c(OC)c1)C1c2ccccc2C=C(C)N1C(=O)OC (centres undefined),i,nt,nt,nt,nt,nt
CN(Cc1ccccc1)S(=O)(=O)c1cccc(C(=O)O)c1,i,i,i,?,i,?
O=C1c2ccccc2CN1CCSC(=S)N1CCOCC1,12.6µM,3.55µM,?,?,3.55µM,12µM
CC(C)c1ccc(NC(=O)NCc2cccnc2)cc1,nt,i,i,?,i,i
CCC(C)c1ccccc1N1CC(C(=O)NCCc2ccc(OC)c(OC)c2)CC1=O (centres undefined),nt,i,i,i,i,i
N#Cc1c(NC(=O)CSc2ncn[nH]2)sc2c1CCCCC2,i,i,i,?,i,7.57µM
O=C(Nc1ccc2nc(-c3ccccc3)[nH]c2c1)c1ccco1,16µM,?,?,?,?,11µM
CC(C)Cn1c(N)c(C(=O)COC(=O)c2ccc([N+](=O)[O-])o2)c(=O)n(C)c1=O,i,i,i,i,i,i
O=C(Nc1cccc(C(=O)O)c1)Nc1ccccc1Cl,12.6µM,0.501µM,i,?,0.1µM,0.213µM
Cc1oc(-c2cccs2)nc1CN1CCN(C(C)C)C(CCO)C1 (centres undefined),nt,i,i,i,i,i
Cc1cc(C)cc(N(C)S(=O)(=O)c2nnc(NC(=O)COc3ccc(C)c(C)c3)s2)c1,nt,nt,nt,nt,nt,i
COc1ccccc1N(CCC#N)C(=O)COC(=O)CCC(=O)c1ccc(F)cc1,nt,i,i,i,i,i
Cc1ccc(CSc2cn(CC(=O)N3CCCC3)c3ccccc23)cc1,nt,nt,nt,nt,nt,15.1µM
COC(=O)c1ccc(NC(=O)C(=O)c2cccn2C)cc1,0.89µM,0.4µM,?,?,0.35µM,1.9µM
CN(C(=O)COC(=O)c1ccc(Br)c([N+](=O)[O-])c1)c1c(N)n(Cc2ccccc2)c(=O)[nH]c1=O,nt,i,i,i,i,i
COc1ccc(OCC(=O)NCCc2c[nH]c3ccccc23)cc1,nt,i,i,i,i,i
CCOC(=O)c1nnn(CC(=O)NC(=O)Nc2ccc(F)cc2)c1C(=O)OCC,i,i,i,i,i,i
O=C(NCc1ccco1)c1sc2cc(Cl)ccc2c1Cl,?,i,i,?,i,?
Cc1nn(CCCC(=O)NCc2ccccc2Br)c(=O)c2c1sc1ccccc12,nt,nt,nt,nt,nt,i
CC(C)c1ccc(/C=C/C(=O)Nc2ccc(CN3CCOCC3)cc2)cc1,nt,i,i,9.2µM,i,12µM
Cc1ccc(NC(=O)c2cccc(S(=O)(=O)N(C)c3ccccc3)c2)cc1S(=O)(=O)N1CCOCC1,i,i,i,13µM,i,i
SMILES,SMN2 splice up,NPC1 prom act,ELG1 genotoxic,ELG1 DNA repair,Rab9 prom act,FLuc counter
Cc1nc2cc(NC(=O)Nc3ccc(Br)cc3)ccc2o1,11µM,1.8µM,?,?,0.5µM,2.4µM
c1ccc(CSc2ccc(-c3ccccn3)nn2)nc1,11.2µM,2.82µM,?,?,2.51µM,?
Cc1c(NC2(C#N)CCCCC2)c(=O)n(-c2ccccc2)n1C,nt,i,i,i,i,i
CCC(C)C(=O)OC1CC(O)C=C2C=CC(C)C(CCC(O)CC(O)CC(=O)O)C21 (centres undefined),i,nt,nt,nt,nt,nt
CC(C)c1nc2c(c(=O)n(C)c(=O)n2C)n1C,nt,i,i,i,i,i
O=C(NCCCN1CCOCC1)c1cc(-c2ccccc2)on1,i,i,18.4µM,?,i,i
COc1cc(C)ccc1OCc1cc(C(=O)N2CCCCCCC2)no1,nt,?,?,?,4.47µM,21.3µM
Cc1nnc(SCc2cc(=O)n3c(C)cccc3n2)s1,nt,nt,nt,nt,nt,i
CCCS(=O)(=O)N1CCC(C(=O)NC2CCC(C)CC2)CC1 (centres undefined),nt,?,?,?,4µM,i
Nc1cccc2c1C(=O)N(CCOc1ccc(F)cc1)C2=O,nt,1.8µM,2.1µM,?,1.6µM,2.7µM
COc1cc(-c2c(-c3ccsc3)sc3ccccc23)cc(OC)c1OC,nt,i,i,i,i,i
CCO/N=C(\C)c1c(O)c(CC)c(-c2ccccc2)n(-c2ccccc2)c1=O,i,i,i,i,i,i
Cc1ccc(CNc2nc(C)cs2)cc1,nt,2µM,1µM,?,1.1µM,6µM
CCOc1ccc2nc(NC(=O)CSc3ccccc3)sc2c1,?,i,i,i,i,21.3µM
COc1ccc2nc(NC(=O)Nc3cccc4ccccc34)sc2c1,?,i,i,?,?,?
O=C(N/N=C/c1ccc(N2CCOCC2)cc1)c1ccc(O)cc1,nt,i,i,?,i,24µM
COc1ccc(S(=O)(=O)N2CCOC2CNC(=O)C(=O)NCCc2ccccc2)cc1 (centres undefined),nt,i,i,21µM,i,i
Cc1nc(-c2ccc([N+](=O)[O-])cc2)nc2[nH]ccc(=O)c12,nt,1.12µM,?,?,1.12µM,5.36µM
CC(=O)c1cccc(NC(=O)COC(=O)c2ccccc2C)c1,nt,?,?,?,i,21µM
Cc1c(C(=O)CN2CCCC(C)(C)C2)c2ccccc2n1C,nt,i,i,i,i,i
CCCCCCCCC[n+]1cccc2c3ccccc3ccc21,i,i,i,?,i,i
Cc1ccc(CSc2nnc(SCC(=O)N/N=C/C=C/c3ccccc3[N+](=O)[O-])s2)cc1,i,i,i,?,i,1.35µM
COc1ccc(/C=C/C(=O)c2ccc([N+](=O)[O-])o2)cc1OC,nt,i,?,12µM,i,i
CCc1ccc(C(=O)CC2(O)C(=O)N(Cc3ccc(C)cc3)c3ccccc32)cc1 (centres undefined),i,nt,nt,nt,nt,7.57µM
CCn1cc(/C=C/C(=O)c2ccc(O)cc2)c(C)n1,nt,?,10.3µM,?,?,10.7µM
CCCCc1c(C)[nH]c2nc3ccccc3n2c1=O,nt,?,i,?,?,?
